SENP7 block = SENP7 protease inhibitors, primary screen, biochemical, luminescence, uHTS. inhibition, % at 5 µM. Sentrin-specific protease 7 (Homo sapiens), Q9BQF6. 1.5% of 330,000 active. recombinant SENP7, Z-RLRGG-aminoluciferin luminescence, 40 min;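 active means inhibition above about 50% at the single test dose, limit read from the data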;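 further: plate controls were DMSO with enzyme for no effect and no enzyme buffer wells for full effect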
LGR2 inh = inhibitors of bursicon-induced LGR2 CRE-luciferase signal, primary screen, cell-based, HEK293, CRE-luciferase reporter, bursicon stimulation. Drosophila bursicon receptor LGR2 (rickets). inhibition, % at 9.99 µM. bursicon-stimulated, 4 h. 0.35% of 380,000 active;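 active means drop in luminescence signal, shown as inhibition above about 50% in the replicate tests, limit read from the data, passing the limit was not always enough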;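 further: agonist challenge used bursicon conditioned medium at about half maximal strength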
SENP6 block = SENP6 protease inhibitors, primary screen, biochemical, luminescence, uHTS; 1.8% of 330,000 active; Sentrin-specific protease 6 (Homo sapiens), Q9GZR1; Recombinant SENP6 catalytic domain, aminoluciferin luminescence; AID 2599, 2010; inhibition, % at 10 µM;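 active means inhibition above about 50% at the single tested dose, limit read from the data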;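 further: plate controls were DMSO wells with enzyme for no effect and DMSO wells lacking enzyme for full effect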
Target sequence (Q9GZR1 628-1112 limits assumed): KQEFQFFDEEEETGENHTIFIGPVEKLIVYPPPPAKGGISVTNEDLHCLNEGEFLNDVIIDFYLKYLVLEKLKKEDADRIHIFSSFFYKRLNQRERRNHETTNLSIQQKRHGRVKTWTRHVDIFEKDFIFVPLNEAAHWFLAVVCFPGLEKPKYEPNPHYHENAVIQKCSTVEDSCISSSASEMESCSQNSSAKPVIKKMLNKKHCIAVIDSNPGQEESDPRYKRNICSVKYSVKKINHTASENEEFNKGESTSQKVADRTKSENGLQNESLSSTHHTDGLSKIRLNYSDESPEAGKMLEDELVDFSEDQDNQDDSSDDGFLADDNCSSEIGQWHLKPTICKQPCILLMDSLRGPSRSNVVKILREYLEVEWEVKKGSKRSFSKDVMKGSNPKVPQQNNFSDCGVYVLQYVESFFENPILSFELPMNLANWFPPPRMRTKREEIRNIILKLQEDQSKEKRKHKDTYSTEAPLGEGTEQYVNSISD
HSP90 inh = HSP90 inhibitors, primary screen, cell lysate, luminescence | Heat shock protein HSP 90 (rabbit reticulocyte lysate; luciferase refolding) | Rabbit reticulocyte lysate, luciferase refolding luminescence, 3 h | inhibition, % at 5.6 µM | 0.91% of 290,000 active | AID 1789, 2009;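 active means inhibition above the screen-wide mean plus 3 SD, computed separately per campaign, cut at about 16% in these data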;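 further: 0% = DMSO wells and 100% = 60 µM geldanamycin wells; inhibitors lower the luminescence because luciferase stays unfolded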
SENP8 block-1 = SENP8 protease inhibitors, primary screen, biochemical, luminescence; purified SENP8, Z-RLRGG-aminoluciferin cleavage; inhibition, % at 10 µM; 1.2% of 330,000 active; in the data active means inhibition above about 50%
Target sequence (Q96LD8 whole entry, looked up): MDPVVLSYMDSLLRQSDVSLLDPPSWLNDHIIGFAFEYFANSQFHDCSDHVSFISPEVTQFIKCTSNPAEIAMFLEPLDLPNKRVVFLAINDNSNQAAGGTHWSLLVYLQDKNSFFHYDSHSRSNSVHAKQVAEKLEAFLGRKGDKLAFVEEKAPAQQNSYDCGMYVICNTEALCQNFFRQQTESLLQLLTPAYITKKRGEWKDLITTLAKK
SENP8 block-2 = human SENP8 protease inhibitors, primary screen, biochemical, fluorescence, Nedd8 protein substrate, uHTS; Sentrin-specific protease 8 (Homo sapiens), Q96LD8; inhibition, % at 20 µM; recombinant SENP8; 0.64% of 360,000 active; in the data active means inhibition mostly above about 40%, no sharp cut-off; inactive means mostly below about 27%
SENP8 confirm = SENP8 protease inhibitors, retest, confirmation, biochemical, luminescence, single concentration. shares compounds with SENP7 block. Recombinant SENP8, Z-RLRGG-aminoluciferin luminescence, 60 min. inhibition, % at 12.5 µM. 40% of 6,200 active;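 active means mean inhibition across replicates above about 50%, limit read from the data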
SENP6 confirm = SENP6 protease inhibitors, confirmation, biochemical, luminescence, single concentration; shares compounds with SENP7 block; recombinant SENP6, Z-RLRGG-aminoluciferin luminescence; inhibition, % at 12.5 µM; 58% of 6,200 active; AID 488915, 2010
SENP7 confirm = SENP7 protease inhibitors, retest, confirmation, biochemical, luminescence, single concentration. shares compounds with SENP7 block. recombinant SENP7, Z-RLRGG-aminoluciferin luminescence, 40 min. inhibition, % at 12.5 µM. 69% of 6,200 active. AID 488917, 2010
Casp3 select = caspase-3 protease inhibitors, confirmation, selectivity assay for SENP inhibitor project, biochemical, single concentration. shares compounds with SENP7 block. 60% of 6,200 active. purified caspase-3, Z-DEVD-aminoluciferin luminescence, 60 min. inhibition, % at 12.5 µM;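 active means mean inhibition above about 50%, limit read from the data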;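 further: plate controls were enzyme with DMSO for no effect and wells without caspase-3 for full effect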
Luc interf = interferes with luciferase luminescence in SENP counter-screen | shares compounds with SENP7 block | inhibition, % at 12.5 µM | Pre-incubated SENP8/Z-RLRGG-aminoluciferin, luciferase luminescence interference | 39% of 6,200 active;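 active means mean inhibition above about 50% when retested at one dose, limit read from the data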;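 further: plate controls were DMSO wells with completed reaction for no effect and substrate without enzyme for full effect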
Starred values were filed as active, the others as inactive; · = no result shown. A selection: hits, their analogues and other compounds. The true share with any hit is near 2.3%.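 How the source made its calls, unless noted: active means mean inhibition above about 50% in the one-dose retest (limit read from the data); inactive means the rest.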

SMILES	SENP7 block	LGR2 inh	SENP6 block	HSP90 inh	SENP8 block-1	SENP8 block-2	SENP8 confirm	SENP6 confirm	SENP7 confirm	Casp3 select	Luc interf
C[C@@H]1CN([C@@H](C)CO)C(=O)c2cc(-c3ccc(C#N)cc3)cnc2O[C@@H]1CN(C)C(=O)Nc1ccc(F)cc1	·	-4.8	·	·	·	·	·	·	·	·	·
Cc1cc(C(=O)Nc2nc3ccc(S(C)(=O)=O)cc3s2)c(C)o1	93.3*	-1.6	96.1*	-1.4	41.2	-31.2	33.7	88.9*	100.6*	93.6*	14.4
CCOC(=O)c1c(C)c(C(=O)Nc2ccc3c(c2)OCO3)c(C)n1C	4.0	0.0	-9.1	-2.0	-4.1	-1.7	·	·	·	·	·
CCc1ccc(C(=O)c2cc3ccc(O)cc3oc2=O)cc1	7.2	-9.1	59.7*	-0.7	47.8	-199.2	66.1*	61.8*	84.2*	71.2*	65.8*
O=C(NC(=S)Nc1ccc2c(c1)OCCO2)c1ccccc1	25.2	6.7	76.3*	9.9	48.9	11.9	59.1*	60.7*	88.1*	53.7*	58.9*
Cc1cc(C(=O)Nc2ccon2)c(C)o1	-9.1	-4.1	-39.4	0.8	-10.2	0.9	·	·	·	·	·
COc1ccccc1C(=O)Nc1nc(-c2ccc3c(c2)OCCO3)cs1	3.3	1.4	14.4	0.7	24.1	-188.0	·	·	·	·	·
CCC(C)(C)NC(=S)Nc1ccc(-c2nc3ccc(C)cc3s2)cc1	10.1	·	28.4	-3.0	19.7	-408.1	·	·	·	·	·
COc1ccc(C(=O)Nc2ccc3nc(C)sc3c2)cc1OC	73.0*	-32.0	-7.0	-2.2	41.9	0.3	57.4*	56.6*	87.3*	79.5*	70.9*
N#Cc1ccc(C(=O)Nc2nnc(-c3ccccn3)o2)cc1	58.2*	·	69.1*	1.1	50.9*	4.5	64.2*	60.4*	88.7*	86.2*	56.4*
O=C1COc2ccc(OCc3ccc(F)cc3)cc21	63.6*	·	71.2*	5.0	48.0	11.6	68.0*	67.3*	89.2*	76.2*	50.0*
CNC(=S)Nc1ccc(-c2nc3ccc(C)cc3s2)cc1	49.6	53.5*	74.3*	1.3	63.8*	-392.1	41.3	64.2*	86.4*	39.6	43.0
CC1CC1C(=O)Nc1nc2ccc(S(C)(=O)=O)cc2s1 (stereo not drawn)	-9.7	13.2	-3.2	-5.3	3.0	5.9	·	·	·	·	·
CCCCCc1ccc(-c2ccc(/C=C/C(N)=O)cc2)nc1	-1.0	-23.2	16.7	10.5	-6.2	-233.9	·	·	·	·	·
CNC(=O)C[C@H]1CC[C@@H]2[C@@H](COc3ccc(NC(=O)C(C)C)cc3C(=O)N2C)O1	·	5.6	·	·	·	·	·	·	·	·	·
Cc1ccccc1-c1noc(-c2ccc(Cl)cc2)n1	79.2*	·	-3.9	-1.1	29.8	9.0	21.2	26.4	12.8	49.4	8.3
O=C(CNc1cccc2ccccc12)N/N=C/c1ccc(C(=O)O)cc1	30.0	-6.4	70.8*	-3.3	57.8*	-199.3	-7.8	-3.4	-4.9	4.0	3.1
C[C@@H]1CCCCO[C@@H](CN(C)C(=O)C2CCCCC2)[C@H](C)CN([C@@H](C)CO)C(=O)c2cc(NS(=O)(=O)c3ccc(F)cc3)ccc2O1	·	-7.3	·	·	·	·	·	·	·	·	·
CCOC(=O)c1sc(=NC(=O)c2cccs2)n(C)c1C	54.6*	-46.5	-20.8	-10.1	3.8	-426.7	16.6	10.5	17.4	45.2	1.0
C/C(=C1/C(=O)N(c2ccc([N+](=O)[O-])cc2)N=C1c1ccccc1)N(C)C	9.2	·	14.0	-3.8	13.1	·	·	·	·	·	·
Cc1ccnc(N2C(=O)c3ccccc3C2O)c1 (stereo not drawn)	90.0*	27.8	85.0*	8.7	81.4*	-1.3	81.7*	82.1*	98.1*	95.8*	88.0*
Cc1noc(C)c1NC(=O)Nc1ccc2c(c1)C(=O)N([C@H](C)CO)C[C@H](C)[C@@H](CN(C)Cc1ccccc1)O2	·	0.9	·	·	·	·	·	·	·	·	·
CCOc1ccc(C(=O)COC(=O)c2cc(=O)[nH]c3ccccc23)cc1	52.9*	-11.5	-3.2	·	-16.8	-205.9	-8.8	-9.0	-5.2	6.7	1.5
C/C(=N\OC(=O)Nc1ccccc1)c1ccc(C)cc1	73.4*	-48.8	67.4*	·	69.6*	28.0	82.2*	82.9*	96.3*	78.6*	77.6*
CC(=O)Cc1nsc(NC(=O)c2ccc(-c3ccccc3Cl)o2)n1	44.6	·	31.5	4.5	57.4*	-90.6	82.7*	79.2*	92.1*	66.4*	66.0*
SMILES	SENP7 block	LGR2 inh	SENP6 block	HSP90 inh	SENP8 block-1	SENP8 block-2	SENP8 confirm	SENP6 confirm	SENP7 confirm	Casp3 select	Luc interf
CCOC(=O)/C(=N\Nc1ncnc2ccccc12)c1ccc(C)cc1	25.3	0.6	60.8*	15.2	61.6*	29.5	-23.9	56.1*	77.6*	5.9	20.2
O=C(Cc1ccncc1)NCC[C@H]1CC[C@@H](NC(=O)C2CCC2)[C@H](CO)O1	·	-0.4	·	·	·	·	·	·	·	·	·
Cc1noc(C)c1NC(=O)Nc1cccc2c1O[C@H](CN(C)C(=O)Nc1ccc3c(c1)OCO3)[C@@H](C)CN([C@@H](C)CO)C2=O	·	12.3	·	·	·	·	·	·	·	·	·
CSc1ccccc1NC(=O)Nc1cccc(Cl)c1Cl	0.6	·	5.9	6.9	-1.4	4.7	·	·	·	·	·
COc1cc2c(C#N)c(N3CCc4ccccc4C3)nc(N)c2c(N)n1	38.4	·	82.7*	4.8	80.2*	-264.9	7.7	29.8	19.2	5.2	3.2
O=C(/C=C/Nc1ccc(F)cc1)c1cccs1	92.0*	·	93.3*	-1.9	89.2*	-220.9	88.7*	98.0*	102.2*	95.5*	66.7*
C[C@H]1CN([C@@H](C)CO)C(=O)c2cc(NS(=O)(=O)c3ccccc3)ccc2O[C@H]1CN(C)C(=O)Nc1ccc(F)cc1	·	19.4	·	·	·	·	·	·	·	·	·
CO[C@H]1CN(C)C(=O)c2cc(NS(=O)(=O)c3ccccc3C)ccc2OC[C@H](C)N(S(C)(=O)=O)C[C@H]1C	·	-11.2	·	·	·	·	·	·	·	·	·
O=c1c2ccccc2cnn1-c1ccc(Cl)cc1	57.4*	·	58.9*	2.2	34.1	-3.6	23.4	61.5*	73.3*	78.9*	33.2

From PubChem BioAssay
